# Screening results deposited in PubChem by The Scripps Research Institute Molecular Screening Center.
# Hits are enriched below; roughly 4.8% of the tested compounds scored in any of these assays.
# DAX1 inh-1: NR0B1 (DAX1) inhibition. P51843. HEK293 Gal4-DAX1 luciferase reporter, luminescence. inhibition, % at 6.75 µM. 340,000 tested, 0.99% active;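 active = inhibition above the mean over all tested compounds plus 3 SD, cut at about 4.2% in these data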;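 note: 0% = DAX1-transfected cells with DMSO and 100% = empty-vector control cells with DMSO; inhibition shows as a rise in luminescence from relieved DAX1 repression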
# Target sequence (P51843 207-470 limits assumed): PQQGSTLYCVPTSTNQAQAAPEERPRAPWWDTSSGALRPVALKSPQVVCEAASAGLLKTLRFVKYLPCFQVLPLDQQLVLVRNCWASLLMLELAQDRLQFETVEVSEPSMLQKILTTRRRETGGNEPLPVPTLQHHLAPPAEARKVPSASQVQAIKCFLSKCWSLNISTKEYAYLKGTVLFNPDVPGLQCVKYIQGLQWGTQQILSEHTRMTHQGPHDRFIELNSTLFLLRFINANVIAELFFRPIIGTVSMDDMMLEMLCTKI
# hgDAF12 agonist: hgDAF-12 agonism, primary luciferase screen; HEK293 GAL4-hgDAF12 UAS-luciferase reporter, agonist luminescence; normalized to butyrate control; activation, % at 6.8 µM; 370,000 tested, 1.8% active;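 active = activation above a cutoff set at the mean of all screened compounds plus 3 SD, cut at about 10% in these data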;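 note: 0% = DMSO wells and 100% = sodium butyrate wells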
# DAX1 inh-2: inhibitors of DAX1 repression of SF-1 activated StAR promoter. HEK293T StAR-luciferase reporter, SF-1/DAX-1 repression relief. inhibition, % at 6.8 µM. 370,000 tested, 1.1% active. AID 652010;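 active = inhibition above the mean over all tested compounds plus 3 SD, cut at about 3.6% in these data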;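 note: 0% = DAX-1 cells with DMSO and 100% = cells lacking DAX-1 with DMSO; higher inhibition means more luminescence from relief of DAX-1 repression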
# hcDAF12 agonist: activates DAF-12 receptor from parasite H. contortus; HEK293 hcDAF-12 lit1-tk-luc reporter, luminescence; 0% DMSO, 100% Δ7-dafachronic acid; activation, % at 6.8 µM; 370,000 tested, 1.4% active; AID 652067;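 active = activation above the mean of all tested compounds plus 3 SD, cut at about 5.5% in these data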;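 note: 100% = response to 3 µM Δ7-dafachronic acid high control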
# SMARCA2 activ: SMARCA2 function activation, primary screen; MG213 cells, MMTV-luciferase reporter, dexamethasone, overnight; activation, % at 9.1 µM; 370,000 tested, 1% active; in the data active = activation above about 7.8%;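 note: 0% = vehicle wells and 100% = reference activator wells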
# ssDAF12 agonist: activators of S. stercoralis DAF-12 nuclear receptor. HEK293 ssDAF-12/GRIP1 lit1-tk-luc reporter, luminescence; % of 3 µM dafachronic acid response. activation, % at 6.8 µM. 370,000 tested, 1% active. AID 652126;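 active = activation above the mean over all tested compounds plus 3 SD, cut at about 0.9% in these data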;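 note: 0% = DMSO-only wells and 100% = 3 µM delta7-dafachronic acid wells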
# Starred values were filed as active, the others as inactive; . = no result shown.
SMILES,DAX1 inh-1,hgDAF12 agonist,DAX1 inh-2,hcDAF12 agonist,SMARCA2 activ,ssDAF12 agonist
O=[N+]([O-])c1cccc2ccc(/C=C/c3ccc(Cl)cc3)nc12,0,6,1,4,2,0
Nc1c(/C=C2\C=Nc3ccccc32)c(=O)nc2sc(CC(=O)N3CCOCC3)nn12,1,6,3.7*,5,-1,0
O=[N+]([O-])c1cc(Oc2cccnc2)cc([N+](=O)[O-])c1,4.4*,-4,-1,-3,0,-2
N=c1oc2ccc(Cl)cc2cc1C(=O)Nc1ccc(F)cc1,5.5*,5,1,4,6,0
CCOC(=O)c1c(C)nc2c(c1-c1ccc(OC)cc1)C(=O)CC(C)(C)C2,-1,-3,-1,-2,0,-2
O=C(NC1=NCCS1)c1ccc(-c2ccc(Cl)cc2)o1,1,7,2,2,4,0
COc1cccc(/C=C/C(=O)c2ccc[nH]2)c1,2,6,1,3,2,1.2*
O=C(CSc1nc(-c2ccccc2)ns1)N1CCOCC1,1,4,2,0,2,0
CCCC(=O)N/C(N)=N/c1nc2ccccc2o1,2,10,1,5,4,0
N#CCc1nc2n(n1)Cc1ccccc1-2,0,-1,0,0,-2,-1
c1ccc(Cn2c(SCc3nc4ccccc4s3)nnc2-c2ccco2)cc1,0,1,-1,2,1,0
NC(=Nc1ccc(Br)cc1)c1ccccc1,2,3,1,2,1,-1
O=C(Oc1ccc2c(c1)OCO2)c1ccncc1,-1,1,0,1,-2,-2
CN1CCN(CCCNC(=O)c2cc3c(-c4ccc(Cl)cc4)nn(C)c3s2)CC1,3,0,2,5.6*,0,0
CC(NC(=O)CCNS(=O)(=O)c1cccc2nonc12)c1ccccc1 (centres undefined),4,1,0,0,-4,-1
Cc1nc(NC(=O)C(C)(C)C)sc1C(=O)Cn1cc(CCc2ccccc2)nn1,.,2,1,-2,-3,-1
O=C(NC(=S)N1CCCc2ccccc21)c1ccc(Br)cc1,0,3,0,5.9*,3,-1
Nc1nc2ccc(Cl)cc2[nH]1,-1,0,0,2,1,0
Cc1ccc(C)c(S(=O)(=O)Nc2cc(SCC(=O)O)c(O)c3ccccc23)c1,-2,.,.,.,.,.
COC(=O)CNC(=O)C12CC3(C)CC(C)(CC(C)(C3)C1)C2,2,-2,0,-1,0,-1
CCOc1ccc(-c2nnn(CC(=O)NCc3ccc4c(c3)OCO4)n2)cc1,-1,1,0,0,1,-1
O=C(Nc1ccc(Br)cc1)c1ccc2c(c1)OCO2,2,13*,3,6.5*,4,0
COc1cc(CN2CCC(CCC(=O)NC3CC3)CC2)cc(Cl)c1OC,5.2*,2,0,0,2,-1
CN(C)c1nc(Cl)nc(NCCOc2ccccc2)n1,4.3*,-2,0,0,-3,-1
CSc1ccc(C2Nc3cccc4cccc(c34)N2)cc1,0,0,0,5.7*,-2,0
SMILES,DAX1 inh-1,hgDAF12 agonist,DAX1 inh-2,hcDAF12 agonist,SMARCA2 activ,ssDAF12 agonist
O=C(O)CCSc1nc2ccccc2n1-c1ccccc1,0,0,1,6.0*,3,-1
CCOc1cc(C(=O)Nc2cccc(C(C)=O)c2)ccc1OCC(=O)N1CCCCC1,1,-1,0,-2,-1,-1
Cc1nnc(SCc2cnc(-c3ccc(C(C)C)cc3)s2)n1C,-3,12*,2,6.0*,5,1.5*
CC1CCN(c2ccc(NC(=O)Cc3ccccc3)cc2)CC1,0,4,1,0,2,-1
CCOC(=O)c1[nH]c2c(c1-c1ccccc1)C(=O)CC(c1ccccc1)C2 (centres undefined),6.6*,6,2,0,3,-1
Cn1nc(NC(=O)C(F)(F)F)c2ncc(-c3ccc(Cl)cc3)nc21,4.2*,6,0,-1,6,-1
Cc1ccc(C(=O)NCCC(=O)N2CCC3(CC2)NCCc2[nH]cnc23)cc1,1,2,0,0,-1,-1
CCOc1ccc(NC(=O)c2ccccc2NC(=O)CN2CCCCCC2)cc1,-2,0,0,0,0,-1
CCCCCn1nc(C)c(/C=N/NC(=O)c2ccoc2C)c1C,2,13*,3.6*,2,5,-1
CCOC(=O)c1c(C)oc2ccc(OCC(N)=O)cc12,-2,7,0,-2,-4,-1
CCOC(=O)Nc1ccc(S(=O)(=O)NC2CCCCC2)cc1,-2,-5,-1,-4,-2,-2
O=C(N1CCOCC1)N1CCN(S(=O)(=O)c2ccc(Cl)cc2)C1,1,-2,0,2,3,1.0*
C=CCC[C@@H](CCCCC)OC(=O)/C=C/[C@H](O)[C@@H](O)C[C@@H](O)CC=C,.,-2,-2,-1,-3,-1
[O-][N+](=C(c1ccccc1)c1ccccc1)c1ccccc1,1,-1,0,2,-2,0.9*
COc1ccc(S(=O)(=O)N2CCN(C(=O)c3ccc([N+](=O)[O-])o3)CC2)cc1,-2,-3,-1,-1,-3,-1
Cc1cc(NS(=O)(=O)c2ccc(NS(=O)(=O)c3ccc(CC(C)C)cc3)cc2)nc(C)n1,5.8*,-1,0,-1,-1,-1
Cc1ccccc1OCc1nc2ccccc2c(=O)n1/N=C/c1c[nH]c2ccccc12,-1,0,1,2,0,-1
COc1ccc(C2CC(C)(c3ccc(OC)cc3)Nc3ccccc3N2)cc1 (centres undefined),1,12*,2,5.7*,3,-1
S=C(Nc1ccccn1)c1ccccn1,1,4,1,4,7.8*,0
